Data on 17 compounds can be found in PubChem BioAssay (NCATS).

Where “and” joins values, the source holds several entries; their conditions need not be identical. Equal values may be shown once.

This assay can be described thus: qHTS profiling for inhibitors of Plasmodium falciparum (HB3) proliferation (AID 743324).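 Note: 100% = DMSO vehicle wells and 0% = artemisinin-treated control wells.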 The note with it: Plasmodium falciparum HB3 blood-stage proliferation; at 28.7 µM (top of the series) unless noted. The source says:
Plasmodium falciparum is a virulent malarial parasite that kills 1-2 million people worldwide each year. Transmitted by mosquitoes, the sporozoite form of the parasite enters the blood stream to infect hepatocytes, where they become merozoites that infect red blood cells (erythrocytes). Within erythrocytes, merozoites begin a […] cycle of growth and division, after which the parasite is released to infect new red blood cells. Gametocytes, which form within erythrocytes as well, circulate in the bloodstream and are ingested by the mosquito, thereby completing the life cycle. To profile malarial isolates for differential chemical responses and to identify inhibitors of malarial growth, an assay that measures P. falciparum growth and replication within erythrocytes was employed. This assay uses a DNA binding fluorescent dye (SYBR Green) to detect parasite DNA following cell lysis. Because mature erythrocytes lack DNA, only Plasmodium-derived DNA is detected.
For screening 3 ul culture medium was dispensed into 1536 well black clear bottom plates (Aurora Biotechnologies) using a Multidrop Combi (Thermo Fisher Scientific Inc.), 23 nL compounds in DMSO were added by a pin tool (Kalypsys), and 5 ul of erythrocytes infected with P. falciparum (0.3% parasitemia, 2.5% hematocrit final concentration) were added. The plates were incubated at 37 C in a humidified incubator in 5% CO2 for 72 h, and 2 ul lysis buffer (20 mM Tris HCl, 10 mM EDTA, 0.16% saponin, […]% triton X, 10X SYBR Green I supplied as 10,000X […] by Invitrogen) was added to each well. The plates were mixed for 25 sec with gentle shaking and incubated overnight at room temperature in the dark. The following morning, fluorescence intensity at 485(14) nm excitation and 535(25) nm emission wavelengths was measured on an EnVision (Perkin Elmer) plate reader. Plate reads were normalized relative to the control inhibitor (0.29 uM artemisinin) and vehicle (DMSO) wells present on each plate and then corrected by an algorithm using vehicle-only control plates at the beginning and end of the compound plate stack.
A general note: Quantitative high-throughput screening tests each substance at several concentrations.
Take `COc1cc(Nc2c(C#N)cnc3cc(OCCCN4CCN(C)CC4)c(OC)cc23)c(Cl)cc1Cl`: the remaining proliferation (% of control), lower = more inhibition worked out at 1.13%.

Consider `Cc1cccc(-c2[nH]ncc2-c2ccc3ncccc3n2)n1`, for which the remaining proliferation (% of control), lower = more inhibition worked out at 89.3% [at 57.5 µM].

With `CCCCN(CCCC)CCC(O)c1cc2c(Cl)cc(Cl)cc2c2cc(C(F)(F)F)ccc12` (configuration not stated), the remaining proliferation (% of control), lower = more inhibition is 0.576% [at 9.63 µM].

Take `CCOC(=O)C(C)Oc1cccc2c(=O)n(CC(=O)Nc3ccc4c(c3)OCCO4)ccc12` (configuration not stated): the remaining proliferation (% of control), lower = more inhibition stood at 104%.

Turning to `CCOC(=O)C1=C(O)C(=O)N(Cc2ccccc2)C1`, the remaining proliferation (% of control), lower = more inhibition was determined as 67.7%.

For `Cc1cccc(C)c1OCC(=O)N[C@@H](Cc1ccccc1)[C@@H](O)C[C@H](Cc1ccccc1)NC(=O)[C@H](C(C)C)N1CCCNC1=O`, the remaining proliferation (% of control), lower = more inhibition is 0.361%.

As for `CCN(CC)CCOc1ccc(Nc2ncc3cc(-c4c(Cl)cccc4Cl)c(=O)n(C)c3n2)cc1`, the remaining proliferation (% of control), lower = more inhibition was -0.176%.

With `C[C@@H](N)C1CCC(C(=O)Nc2ccncc2)CC1` (some centres not stated), the remaining proliferation (% of control), lower = more inhibition came out at 94.3%.

With `Cc1cccc(C#Cc2ccccc2)n1`, the remaining proliferation (% of control), lower = more inhibition was found to be 75.6%.

On to `CCc1nc(N)nc(N)c1-c1ccc(Cl)cc1`, for which the remaining proliferation (% of control), lower = more inhibition was 3.84%.

Regarding `CN(C)c1ccc2nc3ccc(=[N+](C)C)cc-3sc2c1`, the remaining proliferation (% of control), lower = more inhibition came out at 14.3% [at 57.5 µM].

Take `CCN(CCO)CCCC(C)Nc1ccnc2cc(Cl)ccc12` (configuration not stated): the remaining proliferation (% of control), lower = more inhibition was 1.3% and -0.152%.

As for `Cc1nc(Nc2ncc(C(=O)Nc3c(C)cccc3Cl)s2)cc(N2CCN(CCO)CC2)n1`, the remaining proliferation (% of control), lower = more inhibition was found to be 34.2%.

As to `CC(C)c1ccc2c(c1)c(SC(C)(C)C)c(CC(C)(C)C(=O)O)n2Cc1ccc(Cl)cc1`, the remaining proliferation (% of control), lower = more inhibition amounted to 22.8%.

For the compound `Nc1cccc2c1CN(C1CCC(=O)NC1=O)C2=O` (configuration not stated), the remaining proliferation (% of control), lower = more inhibition was 96.8% [at 57.5 µM] and 102% [at 57.5 µM].

For `Cc1cc(C2CCCCC2)n(O)c(=O)c1`, the remaining proliferation (% of control), lower = more inhibition was -0.0898%.

`CC(C)C[C@H](NC(=O)[C@H](Cc1ccccc1)NC(=O)c1cnccn1)B(O)O`: the remaining proliferation (% of control), lower = more inhibition is -0.165%.
